Measured values reported in PubChem BioAssay (NCI).
The panel holds about 83,000 compounds, 20% with a hit somewhere; the sample as a whole holds those more often.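 48-hour exposure, single concentration, 96-well plates; percent growth endpoint where 0 means no net growth. Active: below 10.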 Calls of active or inactive are those of the source.

What was measured:
Assay in all cases: NCI-60 one-dose screen, 48 h (100 = growth as untreated, 0 = no growth, -100 = all killed)
Details in all cases: 10 µM unless noted
[1] = tested on: DU-145 prostate
[2] = tested on: K-562 leukemia
[3] = tested on: MALME-3M melanoma
[4] = tested on: MDA-MB-231 breast
[5] = tested on: SF-268 CNS
[6] = tested on: SF-295 CNS
[7] = tested on: SF-539 CNS
[8] = tested on: UACC-257 melanoma
[9] = tested on: M14 melanoma
[10] = tested on: HCT-15 colon
[11] = tested on: HT29 colon
[12] = tested on: SNB-75 CNS
[13] = tested on: SNB-19 CNS
[14] = tested on: U251 CNS
[15] = tested on: PC-3 prostate
[16] = tested on: SK-MEL-5 melanoma
[17] = tested on: UACC-62 melanoma
[18] = tested on: LOX IMVI melanoma
[19] = tested on: SK-MEL-28 melanoma

Measured: growth

COc1cc(COC(=O)CCCCC[P+](c2ccccc2)(c2ccccc2)c2ccccc2)c(OC)c2c1OCO2
inactive: [1] 83.5% | [2] 19.4% | [4] 70.2% | [5] 75.1% | [6] 76.9% | [7] 78.2% | [8] 15.6% | [9] 43.3% | [10] 99.3% | [11] 32.3% | [12] 59.9% | [13] 55.5% | [14] 56.8% | [15] 44.9% | [17] 46.9% | [18] 35.6% | [19] 51.4%
active: [3] 5.27% | [16] 3.32%

NS(=O)(=O)c1cccc(NC(=O)C(=O)C2C(=O)Nc3ccccc32)c1 (configuration not stated)
inactive: [1] 107% | [2] 109% | [3] 102% | [4] 95.7% | [5] 105% | [6] 94.2% | [7] 101% | [8] 100% | [9] 99.1% | [10] 99.8% | [11] 102% | [12] 74.6% | [13] 100% | [14] 107% | [15] 88.8% | [16] 96.7% | [17] 94.4% | [18] 95.6% | [19] 107%

COc1ccc(NC(=O)c2sc3nc(C)c(C(O)c4ccc(OC)cc4)cc3c2N)cc1 (configuration not stated)
active: [2] 9.99% | [6] -1.07% | [7] -11.4% | [11] 4.97% | [12] -16% | [16] 9.53%
inactive: [1] 25.6% | [3] 63.7% | [4] 22.1% | [5] 42% | [8] 60.4% | [9] 24.7% | [10] 16.3% | [13] 71.2% | [14] 25.9% | [15] 22.6% | [17] 31.6% | [18] 40.5% | [19] 65.8%

O=C(O)C(/C=C/c1ccco1)=N\Nc1nc(-c2ccc(Cl)cc2)cs1
inactive: [1] 70.1% | [2] 65.7% | [3] 79% | [4] 84.8% | [5] 50.9% | [6] 27.8% | [7] 43.4% | [8] 72.2% | [9] 43.7% | [10] 36.3% | [11] 86.4% | [12] 57.4% | [13] 42.5% | [14] 30.7% | [15] 54.3% | [16] 62.1% | [17] 57.1% | [18] 46.7% | [19] 70.4%

CC(C)CCSc1nc(NNC(N)=O)c(C#N)c(-c2ccccc2)n1
inactive: [1] 117% | [2] 99.2% | [3] 99.7% | [4] 99.6% | [5] 101% | [6] 96.9% | [7] 94.8% | [8] 102% | [9] 71.7% | [10] 98.7% | [11] 115% | [12] 97.6% | [13] 99.2% | [14] 109% | [15] 98.7% | [16] 104% | [17] 98.1% | [18] 97.6% | [19] 104%

COc1ccc(-c2nc(N/N=C/c3cccc(Br)c3)nc(N3CCOCC3)c2C#N)cc1
inactive: [1] 49.8% | [4] 72.2% | [5] 81.4% | [6] 54.2% | [7] 55.9% | [9] 24.8% | [11] 21.5% | [13] 93.4% | [14] 52.4% | [15] 47.8% | [16] 72% | [17] 84.4% | [18] 91.3%
active: [2] 3.14% | [3] 7.31% | [8] -17.9% | [10] 7.3% | [12] -17.7% | [19] -8.47%

COc1ccc(Cn2nc3c(c2-c2cc(OC)c(OC)c(OC)c2)-c2oncc2CC3)cc1
inactive: [1] 105% | [2] 39.9% | [3] 93.7% | [4] 65.8% | [5] 96.7% | [6] 77.2% | [7] 89.1% | [8] 104% | [9] 84.6% | [10] 73.2% | [11] 90.4% | [12] 62.6% | [13] 91.4% | [14] 94.4% | [15] 80.6% | [16] 70.9% | [17] 86.1% | [18] 80.9% | [19] 91.1%

CN1C2CCC1CN(c1cnc(C(=O)Nc3cc(F)cc4cccnc34)cn1)C2
inactive: [1] 74.6% | [2] 15.7% | [3] 41% | [4] 31.4% | [5] 85.6% | [6] 97.6% | [7] 70.4% | [8] 42.7% | [9] 54.3% | [10] 24.2% | [11] 37.1% | [12] 92.5% | [13] 92.7% | [14] 64% | [15] 15.2% | [16] 79.5% | [17] 94.9% | [18] 33.2% | [19] 57.8%
